Results taken from PubChem BioAssay (EPA / NIEHS).
Where “and” joins values, the source holds several entries; their conditions need not be identical. Equal values may be shown once. Records with an inconclusive call do not appear. Calls of active or inactive are those of the source. Rule for the calls: active = hit-call score of the fitted dose curve at least 0.9, where 1 is the maximum; inconclusive = response in the unintended direction; inactive = score below 0.9.

Experiments:
[1] = molecular target: rat Adrenergic Receptor, Alpha 2 (Adra2), Non-selective Binding, Adra2a (gene 25083) (UniProt P22909); experiment: NVS_GPCR_rAdra2_NonSelective: NovaScreen (NVS) G Protein-Coupled Receptor Assay for rat Adrenergic Receptor, Alpha 2 (Adra2), Non-selective Binding (AID 2283299)
How it was run: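 Filter-based scintillation counting of radioligand binding to rat cortical membrane receptors, measured 1.25 hours post-dosing; loss of signal versus DMSO indicates displacement. Initial single-concentration duplicate at 25 uM, then concentration series.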

[2] = molecular target: rat Neonicotinoid receptor (NNR), Chrna7 (gene 25302) (UniProt Q05941); experiment: NVS_LGIC_rNNR_BungSens: NovaScreen (NVS) Ligand-Gated Ion Channel Assay for rat Neonicotinoid receptor (NNR) (AID 2283315)
How it was run: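 Rat cortical membrane preparation incubated 2.5 h with tritiated or iodinated radioligand and test chemical. Bound radioactivity was filtered and counted by scintillation, and displacement was analysed against DMSO.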

[3] = molecular target: Sodium channel protein type 1 subunit alpha (Rattus norvegicus) (UniProt P04774); experiment: NVS_IC_rNaCh_site2: NovaScreen (NVS) Ion Channel Assay for rat Sodium Channel, Site 2 (NaCh) (AID 2283322);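 note: hit means loss of radioligand binding signal relative to DMSO so AC50 marks displacement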
How it was run: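 Initial duplicate single-point testing at 25 uM, followed by concentration-response runs for actives. Binding of radioligand to rat forebrain membranes quantified after 1 h via filter-based radiodetection.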

[4] = molecular target: human Peripheral-type Benzodiazepine Receptor (PBR), TSPO (gene 706) (UniProt P30536); experiment: NVS_MP_hPBR: NovaScreen (NVS) Membrane Protein Assay for human Peripheral-type Benzodiazepine Receptor (PBR) (AID 2283331);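 note: hits reduce radioligand binding relative to DMSO baseline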
How it was run: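 Cell-free radioligand displacement, human colonic membranes, 1 h exposure. Filter radiodetection read-out. Single-concentration duplicates (25 uM), then concentration-response for actives; DMSO negative control.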

[5] = molecular target: rat Vasopressin 1 Receptor (V1), Avpr1a (gene 25107) (UniProt P30560); experiment: NVS_GPCR_rV1: NovaScreen (NVS) G Protein-Coupled Receptor Assay for rat Vasopressin 1 Receptor (V1) (AID 2283316)
How it was run: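 Concentration-response up to 50 uM for chemicals passing a threshold such as 30% inhibition in an initial duplicate 25 uM screen. Displacement of radioligand from rat liver membranes measured after 1.5 h by filtration and scintillation.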

[6] = molecular target: rat Thyrotropin Releasing Hormone Receptor (TRH), Trhr (gene 25570) (UniProt Q01717); experiment: NVS_GPCR_rTRH: NovaScreen (NVS) G Protein-Coupled Receptor Assay for rat Thyrotropin Releasing Hormone Receptor (TRH) (AID 2283329);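 note: hit means lower bound tracer signal versus DMSO baseline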
How it was run: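 Competitive radioligand binding on rat forebrain membrane preparations, with filtration and scintillation readout after 4 h. Primary testing in duplicate at 25 uM; actives confirmed in concentration-response. DMSO defined baseline.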

NCBI gene 24521 = experiment: NVS_IC_rKATPCh: NovaScreen (NVS) Ion Channel Assay for rat Potassium Channel, ATP-Sensitive (KATPCh) (AID 2283319)
How it was run: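 Primary duplicate screen at 25 uM, then singleton concentration series to 50 uM maximum, in a rat cortex membrane radioligand displacement assay. Binding measured by filtration and scintillation 2 h post-dose; DMSO baseline.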

[7] = molecular target: rat Gamma-Aminobutyric Acid Type A Receptor, Non-Selective (GABAR-NonSelective), Gabra1 (gene 29705) (UniProt P62813); experiment: NVS_LGIC_rGABAR_NonSelective: NovaScreen (NVS) Ligand-Gated Ion Channel Assay for rat Gamma-Aminobutyric Acid Type A Receptor, Non-Selective (GABAR-NonSelective) (AID 2283326)
How it was run: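 Compounds were first screened in duplicate at 25 uM, with actives run as singleton concentration series (max 50 uM). Binding of a radioligand to rat whole-brain GABA-A preparation was measured by filtration and scintillation counting after 1 h, DMSO baseline.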

[8] = molecular target: rat Somatostatin Receptor (SST), Sstr1 (gene 25033) (UniProt P28646); experiment: NVS_GPCR_rSST: NovaScreen (NVS) G Protein-Coupled Receptor Assay for rat Somatostatin Receptor (SST) (AID 2283314)
How it was run: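 Single-concentration duplicate screen (25 uM), then concentration-response up to 50 uM for chemicals passing a threshold such as 30% inhibition. Membranes came from rat forebrain. Binding was measured 1 h post-dose by filter radiodetection and scintillation, relative to DMSO.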

[9] = molecular target: human Androgen Receptor (AR), AR (gene 367) (UniProt P10275); experiment: NVS_NR_hAR: NovaScreen (NVS) Nuclear Receptor Binding Assay for human Androgen Receptor (AR) (AID 2283332)
How it was run: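 LnCAP cell-free extract; radioligand displacement read by scintillation counting after 20 h. Primary screen single concentration 25 uM in duplicate, actives then run as concentration series; loss-of-signal fitted relative to DMSO baseline.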

[10] = molecular target: rat Adrenergic Receptor, Beta (Adrb), Non-selective Binding, Adrb1 (gene 24925) (UniProt P18090); experiment: NVS_GPCR_rAdrb_NonSelective: NovaScreen (NVS) G Protein-Coupled Receptor Assay for rat Adrenergic Receptor, Beta (Adrb), Non-selective Binding (AID 2283298)
How it was run: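 Rat cortical membranes incubated 1 h with beta-adrenergic radioligand and test chemical; bound ligand measured by filtration and scintillation counting. Screen at 25 uM duplicate, then concentration series with 50 uM maximum; loss of signal versus DMSO.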

[11] = NVS_IC_rCaDHPRCh_L: NovaScreen (NVS) Ion Channel Assay for rat Calcium Channel, Type L, Dihydropyridine Site (CaDHPRCh_L) (AID 2283320)
How it was run: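 Rat cortex membrane preparation; dihydropyridine-site radioligand displacement read 1 h post-dose by filtration and scintillation. Primary single-point screen 25 uM in duplicate, then concentration series to 50 uM maximum; DMSO as negative control.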

Sequence of rat Adrenergic Receptor, Alpha 2 (Adra2), Non-selective Binding, Adra2a (gene 25083) (P22909 whole entry, looked up): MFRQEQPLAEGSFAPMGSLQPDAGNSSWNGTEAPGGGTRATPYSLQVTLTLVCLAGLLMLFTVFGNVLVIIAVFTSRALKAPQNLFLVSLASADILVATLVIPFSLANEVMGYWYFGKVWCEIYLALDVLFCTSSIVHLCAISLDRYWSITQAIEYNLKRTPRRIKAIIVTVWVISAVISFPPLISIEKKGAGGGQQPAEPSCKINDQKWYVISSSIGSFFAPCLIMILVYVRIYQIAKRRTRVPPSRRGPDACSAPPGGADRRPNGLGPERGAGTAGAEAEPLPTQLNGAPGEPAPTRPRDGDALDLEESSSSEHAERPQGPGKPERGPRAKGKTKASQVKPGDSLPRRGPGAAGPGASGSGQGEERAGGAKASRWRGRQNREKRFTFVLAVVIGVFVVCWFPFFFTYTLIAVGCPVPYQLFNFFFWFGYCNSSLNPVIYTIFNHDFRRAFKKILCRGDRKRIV
Sequence of rat Thyrotropin Releasing Hormone Receptor (TRH), Trhr (gene 25570) (Q01717 whole entry, looked up): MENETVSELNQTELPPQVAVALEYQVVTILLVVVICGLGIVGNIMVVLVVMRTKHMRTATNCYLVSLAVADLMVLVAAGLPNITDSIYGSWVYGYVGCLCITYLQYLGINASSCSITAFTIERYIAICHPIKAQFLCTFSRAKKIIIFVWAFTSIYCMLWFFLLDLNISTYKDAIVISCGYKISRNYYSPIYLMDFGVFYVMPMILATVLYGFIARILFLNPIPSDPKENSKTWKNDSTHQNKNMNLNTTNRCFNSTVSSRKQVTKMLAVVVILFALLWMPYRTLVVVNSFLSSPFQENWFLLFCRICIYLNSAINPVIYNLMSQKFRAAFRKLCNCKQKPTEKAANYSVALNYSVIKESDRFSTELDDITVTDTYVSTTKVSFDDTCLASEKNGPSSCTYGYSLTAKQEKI
Sequence of human Peripheral-type Benzodiazepine Receptor (PBR), TSPO (gene 706) (P30536 whole entry, looked up): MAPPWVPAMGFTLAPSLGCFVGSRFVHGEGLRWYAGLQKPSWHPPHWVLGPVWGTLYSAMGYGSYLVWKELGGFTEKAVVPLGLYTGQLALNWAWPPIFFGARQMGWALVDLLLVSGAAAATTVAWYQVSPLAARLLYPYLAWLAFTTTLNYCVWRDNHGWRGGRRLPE
Sequence of rat Neonicotinoid receptor (NNR), Chrna7 (gene 25302) (Q05941 whole entry, looked up): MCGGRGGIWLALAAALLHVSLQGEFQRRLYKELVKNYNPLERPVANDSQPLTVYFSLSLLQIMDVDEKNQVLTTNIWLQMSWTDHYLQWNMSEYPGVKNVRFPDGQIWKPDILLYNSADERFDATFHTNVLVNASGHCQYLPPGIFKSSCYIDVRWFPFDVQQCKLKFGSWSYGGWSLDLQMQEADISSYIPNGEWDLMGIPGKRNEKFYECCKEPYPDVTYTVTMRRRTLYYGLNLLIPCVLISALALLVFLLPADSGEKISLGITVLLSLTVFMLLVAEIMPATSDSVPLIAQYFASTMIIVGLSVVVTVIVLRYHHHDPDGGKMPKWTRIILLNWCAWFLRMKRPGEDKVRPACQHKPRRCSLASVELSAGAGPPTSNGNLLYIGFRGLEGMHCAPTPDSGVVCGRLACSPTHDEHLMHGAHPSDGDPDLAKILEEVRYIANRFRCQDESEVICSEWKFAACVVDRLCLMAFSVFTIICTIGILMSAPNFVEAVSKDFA
Sequence of human Androgen Receptor (AR), AR (gene 367) (P10275 whole entry, looked up): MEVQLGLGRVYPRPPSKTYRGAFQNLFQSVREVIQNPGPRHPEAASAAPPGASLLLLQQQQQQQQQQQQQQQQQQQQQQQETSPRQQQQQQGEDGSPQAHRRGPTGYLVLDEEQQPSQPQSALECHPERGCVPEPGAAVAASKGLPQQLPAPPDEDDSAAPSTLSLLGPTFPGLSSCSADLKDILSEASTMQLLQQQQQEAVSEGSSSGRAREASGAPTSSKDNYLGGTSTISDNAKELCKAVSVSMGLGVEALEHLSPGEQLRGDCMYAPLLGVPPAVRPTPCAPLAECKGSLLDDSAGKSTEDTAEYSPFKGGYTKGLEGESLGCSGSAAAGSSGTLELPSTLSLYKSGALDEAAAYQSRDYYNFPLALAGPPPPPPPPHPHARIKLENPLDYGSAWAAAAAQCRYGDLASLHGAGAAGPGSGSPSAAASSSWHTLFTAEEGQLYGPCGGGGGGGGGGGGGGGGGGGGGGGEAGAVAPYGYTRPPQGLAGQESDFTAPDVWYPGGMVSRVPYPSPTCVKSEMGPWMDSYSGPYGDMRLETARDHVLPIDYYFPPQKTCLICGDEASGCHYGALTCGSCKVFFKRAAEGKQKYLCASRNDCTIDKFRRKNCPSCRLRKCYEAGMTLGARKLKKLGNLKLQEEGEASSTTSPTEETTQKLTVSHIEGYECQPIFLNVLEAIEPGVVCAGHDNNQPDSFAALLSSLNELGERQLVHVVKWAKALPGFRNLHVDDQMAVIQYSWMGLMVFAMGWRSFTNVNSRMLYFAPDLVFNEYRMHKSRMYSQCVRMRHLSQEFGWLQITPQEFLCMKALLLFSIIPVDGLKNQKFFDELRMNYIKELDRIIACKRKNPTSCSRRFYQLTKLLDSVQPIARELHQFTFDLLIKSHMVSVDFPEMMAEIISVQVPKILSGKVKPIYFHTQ
Sequence of rat Adrenergic Receptor, Beta (Adrb), Non-selective Binding, Adrb1 (gene 24925) (P18090 whole entry, looked up): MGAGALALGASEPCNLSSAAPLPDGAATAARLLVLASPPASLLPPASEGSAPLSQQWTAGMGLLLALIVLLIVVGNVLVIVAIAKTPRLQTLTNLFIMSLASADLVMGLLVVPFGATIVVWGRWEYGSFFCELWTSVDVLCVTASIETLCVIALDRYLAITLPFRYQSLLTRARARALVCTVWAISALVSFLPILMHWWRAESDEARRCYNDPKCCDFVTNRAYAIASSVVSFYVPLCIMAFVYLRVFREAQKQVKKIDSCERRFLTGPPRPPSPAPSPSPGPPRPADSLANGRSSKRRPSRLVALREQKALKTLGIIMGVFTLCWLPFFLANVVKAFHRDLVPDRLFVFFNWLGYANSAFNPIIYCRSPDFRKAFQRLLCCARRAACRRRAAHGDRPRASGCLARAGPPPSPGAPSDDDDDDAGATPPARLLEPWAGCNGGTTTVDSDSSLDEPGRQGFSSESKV
Sequence of rat Somatostatin Receptor (SST), Sstr1 (gene 25033) (P28646 whole entry, looked up): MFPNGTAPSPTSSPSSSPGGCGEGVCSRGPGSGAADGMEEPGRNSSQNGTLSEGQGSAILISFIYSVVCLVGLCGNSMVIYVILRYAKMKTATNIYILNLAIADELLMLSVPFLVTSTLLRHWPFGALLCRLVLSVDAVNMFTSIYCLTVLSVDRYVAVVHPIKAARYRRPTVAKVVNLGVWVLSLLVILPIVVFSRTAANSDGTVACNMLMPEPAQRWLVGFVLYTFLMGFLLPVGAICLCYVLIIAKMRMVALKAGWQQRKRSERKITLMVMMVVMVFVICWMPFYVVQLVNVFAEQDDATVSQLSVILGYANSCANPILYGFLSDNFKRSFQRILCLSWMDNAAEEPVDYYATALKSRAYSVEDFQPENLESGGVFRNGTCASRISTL
Sequence of rat Vasopressin 1 Receptor (V1), Avpr1a (gene 25107) (P30560 whole entry, looked up): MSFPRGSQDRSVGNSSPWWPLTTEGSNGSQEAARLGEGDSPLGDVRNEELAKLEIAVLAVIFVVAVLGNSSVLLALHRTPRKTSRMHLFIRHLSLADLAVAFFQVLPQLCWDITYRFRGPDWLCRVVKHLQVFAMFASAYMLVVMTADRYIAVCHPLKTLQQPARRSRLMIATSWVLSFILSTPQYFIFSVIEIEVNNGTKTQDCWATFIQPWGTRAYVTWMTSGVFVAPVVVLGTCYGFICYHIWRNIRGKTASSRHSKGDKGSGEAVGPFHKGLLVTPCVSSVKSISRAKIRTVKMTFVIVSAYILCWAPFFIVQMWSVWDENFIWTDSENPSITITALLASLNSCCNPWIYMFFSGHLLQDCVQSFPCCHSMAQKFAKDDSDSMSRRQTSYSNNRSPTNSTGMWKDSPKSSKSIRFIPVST
Sequence of rat Gamma-Aminobutyric Acid Type A Receptor, Non-Selective (GABAR-NonSelective), Gabra1 (gene 29705) (P62813 whole entry, looked up): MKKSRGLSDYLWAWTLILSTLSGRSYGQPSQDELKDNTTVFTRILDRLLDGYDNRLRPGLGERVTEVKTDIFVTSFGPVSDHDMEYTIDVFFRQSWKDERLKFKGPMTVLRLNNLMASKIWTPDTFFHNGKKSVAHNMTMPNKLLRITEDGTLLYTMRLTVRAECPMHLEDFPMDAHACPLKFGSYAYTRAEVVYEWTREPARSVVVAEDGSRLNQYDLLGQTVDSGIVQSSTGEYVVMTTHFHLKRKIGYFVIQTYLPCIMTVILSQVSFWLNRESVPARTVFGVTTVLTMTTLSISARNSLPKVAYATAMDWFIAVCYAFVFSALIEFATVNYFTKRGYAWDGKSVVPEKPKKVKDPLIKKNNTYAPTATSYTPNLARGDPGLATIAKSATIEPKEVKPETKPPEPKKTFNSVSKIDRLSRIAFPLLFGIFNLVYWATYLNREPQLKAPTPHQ

Question: Which AC50 [1] does the source give for `NC(=NCCCCCCN=C(N)/N=C(\N)Nc1ccc(Cl)cc1)/N=C(\N)Nc1ccc(Cl)cc1` here?
Answer: The AC50 was 17.6 µM (active).

Question: What about the AC50 [2] of the same compound?
Answer: Its AC50 is 38.3 µM (active).

Question: And the outcome [3]?
Answer: Its outcome is “inactive”.

Question: What about the AC50 [4] of the same compound?
Answer: The AC50 was 10.3 µM (active).

Question: With `CS(=O)(=O)c1ccc([C@@H](CC2CCCC2)C(=O)Nc2cnccn2)cc1Cl` as the compound, how does the outcome [5] read?
Answer: The outcome was “inactive”.

Question: What about the outcome [6] of the same compound?
Answer: The outcome was “inactive”.

Question: What does the source list for `CCCCCCCCCCCCOS(=O)(=O)O`?
Answer: outcome (NCBI gene 24521): inactive; AC50 [7]: 5.96 µM (active)

Question: Which results are given for `CN(Cc1cnc2nc(N)nc(N)c2n1)c1ccc(C(=O)N[C@@H](CCC(=O)O)C(=O)O)cc1`?
Answer: AC50 [8]: 3.06 µM (active); outcome [3]: inactive; outcome [4]: inactive; outcome [9]: inactive

Question: For `C=CC(=O)OCCN(CC)CC`, which outcome [3] is on record?
Answer: Its outcome is “inactive”.

Question: With `COC1=CC(=O)C[C@@H](C)[C@]12Oc1c(Cl)c(OC)cc(OC)c1C2=O` as the compound, how does the AC50 [1] read?
Answer: Its AC50 is 3.69 µM (active).

Question: For `O=C(CCCN1CCC(O)(c2ccc(Cl)cc2)CC1)c1ccc(F)cc1`, which AC50 [10] is on record?
Answer: The AC50 was 18.2 µM (active).

Question: And the AC50 [11]?
Answer: Its AC50 is 3.15 µM (active).

Question: And the AC50 [3]?
Answer: Its AC50 is 376 nM (active).

Question: For `CCc1ccccc1O`, which outcome [6] is on record?
Answer: The outcome was “inactive”.

Question: For `CCCCCC(C)OC(=O)COc1ccc(Cl)c2cccnc12` (stereo not drawn), which AC50 [4] is on record?
Answer: The AC50 was 4.96 µM (active).

Question: With `CC(C)(c1ccc(Oc2ccc(N)cc2)cc1)c1ccc(Oc2ccc(N)cc2)cc1` as the compound, how does the AC50 [9] read?
Answer: Its AC50 is 9 µM (active).

Question: Which outcome [6] does the source give for `CCCCc1ccc2ccccc2c1S(=O)(=O)O` here?
Answer: Its outcome is “inactive”.

Question: Which outcome [6] does the source give for `Cc1cc(C(=C2C=CC(=Nc3ccc(S(=O)(=O)O)cc3)C=C2)c2ccc(Nc3ccc(S(=O)(=O)O)cc3)cc2)cc(S(=O)(=O)O)c1N` here?
Answer: The outcome was “inactive”.

Question: With `Clc1ccc(Nc2nnc(Cc3ccncc3)c3ccccc23)cc1` as the compound, how does the AC50 [3] read?
Answer: The AC50 was 2080 nM (active).

Question: And the AC50 [4]?
Answer: The AC50 was 1.95 µM (active).

Question: For `COc1cc([N+](=O)[O-])ccc1N`, which outcome [6] is on record?
Answer: Its outcome is “inactive”.

Question: With `CCCCC(CC)C(=O)OCCOCCOCCOCCOC(=O)C(CC)CCCC` (stereo not drawn) as the compound, how does the AC50 [4] read?
Answer: Its AC50 is 15.8 µM (active).

Question: For `NCCN`, which outcome [6] is on record?
Answer: Its outcome is “inactive”.

Question: What does the source list for `CCCCCCCCCCCCCCCCCC[N+](C)(C)Cc1ccccc1`?
Answer: outcome [3]: inactive; outcome [4]: inactive

Question: For `CC(C)c1c(C(=O)Nc2ccccc2)c(-c2ccccc2)c(-c2ccc(F)cc2)n1CC[C@@H](O)C[C@@H](O)CC(=O)O`, which AC50 [4] is on record?
Answer: The AC50 was 11.2 µM (active).

Question: For `CN(C)c1ccc(C(=C2C=CC(=[N+](C)C)C=C2)c2ccccc2)cc1`, which AC50 [1] is on record?
Answer: Its AC50 is 8.31 µM (active) and 7.55 µM (active).

Question: And the AC50 [3]?
Answer: The AC50 was 860 nM (active) and 5.04 µM (active).

Question: What about the AC50 [4] of the same compound?
Answer: Its AC50 is 1.29 µM (active) and 1.63 µM (active).

Question: Which AC50 [4] does the source give for `C/C=C/C(=O)C1=C(C)CCCC1(C)C` here?
Answer: The AC50 was 10.8 µM (active).

Question: What does the source list for `CCOC(=O)CN[C@@H](C(=O)N1CC[C@H]1C(=O)NCc1ccc(/C(N)=N/O)cc1)C1CCCCC1`?
Answer: AC50 [3]: 2.87 nM (active); AC50 [4]: 1.25 µM (active)

Question: With `CC1CNCC(C)O1` (stereo not drawn) as the compound, how does the AC50 [2] read?
Answer: The AC50 was 25 µM (active).

Question: With `Cc1ccc(C)c(S(=O)(=O)O)c1` as the compound, how does the AC50 [6] read?
Answer: The AC50 was 0.194 µM (active).
